Laboratory results as given in PubChem BioAssay AID588451 (Broad Institute, 2011).
Results with a measured potency or affinity are listed apart. Activity calls are given as the source filed them. The rule behind the calls is not given here.

Target: Luciferin 4-monooxygenase (Photinus pyralis) (UniProt P08659)
Assay: firefly luciferase enzyme inhibitors, dose response, biochemical, dry powder samples, plate reader (AID 588451)

Sequence of Luciferin 4-monooxygenase (Photinus pyralis) (P08659 whole entry, looked up): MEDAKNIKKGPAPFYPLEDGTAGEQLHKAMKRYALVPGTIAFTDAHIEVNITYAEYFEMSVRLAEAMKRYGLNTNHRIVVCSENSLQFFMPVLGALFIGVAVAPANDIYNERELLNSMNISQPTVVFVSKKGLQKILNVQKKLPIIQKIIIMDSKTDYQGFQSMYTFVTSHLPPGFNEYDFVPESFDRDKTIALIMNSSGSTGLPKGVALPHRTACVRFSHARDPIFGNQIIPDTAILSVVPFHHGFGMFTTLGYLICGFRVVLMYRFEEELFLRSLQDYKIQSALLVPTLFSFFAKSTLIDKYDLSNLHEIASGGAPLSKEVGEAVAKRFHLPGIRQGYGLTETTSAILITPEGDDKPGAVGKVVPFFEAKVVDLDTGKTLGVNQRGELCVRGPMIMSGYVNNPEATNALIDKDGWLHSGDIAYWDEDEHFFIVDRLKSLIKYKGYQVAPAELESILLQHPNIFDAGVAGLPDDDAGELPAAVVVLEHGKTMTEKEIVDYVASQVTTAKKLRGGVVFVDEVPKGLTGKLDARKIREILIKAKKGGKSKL

Cc1ccc(C(=O)N/N=C/c2ccc([N+](=O)[O-])s2)cc1
outcome: inactive
